Screening results (PubChem BioAssay)
EWS-Fli block – EWS/Fli-driven NR0B1 reporter inhibitors, primary screen, A673 cells, NR0B1 luciferase, luminescence, MLPCN library. viability-normalised. inhibition, % at 12.6 µM. AID 651661, 2012. 0.67% of 350,000 active;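 active means mean inhibition of at least 50% after viability correction, with every replicate also passing that limit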;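 further: firefly luciferase signal divided by Alamar Blue viability fluorescence both relative to DMSO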
EBV LMP1 NFkB – EBV LMP1-driven NF-kappaB luciferase reporter inhibitors, primary screen, cell-based, luminescence, single point; LMP1-induced NF-kappaB luciferase reporter cells; 0.69% of 350,000 active; inhibition, % at 12.5 µM; in the data active means inhibition above about 41%;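 further: 0% = neutral control wells and 100% = reference inhibitor control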
LGR2 antag – inhibitors of bursicon-induced LGR2 CRE-luciferase signal, primary screen, cell-based, HEK293, CRE-luciferase reporter, bursicon stimulation | Drosophila bursicon receptor LGR2 (rickets) | bursicon-stimulated, 4 h | 0.35% of 380,000 active | inhibition, % at 9.99 µM;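 active means drop in luminescence signal, shown as inhibition above about 50% in the replicate tests, limit read from the data, passing the limit was not always enough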;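 further: agonist challenge used bursicon conditioned medium at about half maximal strength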
TROY signal inh – inhibitors of TROY-driven NF-kB signaling, primary screen, Q293 LMP1-TROYcd cells, NF-kB luciferase, uHTS | inhibition, % at 10 µM | Q293 LMP1-TROYcd NF-kB luciferase reporter, 4 h | 0.98% of 360,000 active;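 active means compounds whose plate-normalised and pattern-corrected inhibition of the luciferase reporter signal at the single screening dose is 50% or more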
TWEAK-Fn14 inh – inhibitors of TWEAK-Fn14 signaling, primary screen, luciferase reporter cells, uHTS | TWEAK-stimulated Fn14 reporter cells, luciferase luminescence, 8 h | inhibition, % at 10 µM | 2% of 360,000 active | AID 1159606, 2016; in the data active means inhibition above about 50%
PAX8 reporter – inhibitors of PAX8-driven TPO luciferase reporter, primary screen, RMG-I cells, single concentration; 1.2% of 360,000 active; AID 652154, 2013; SteadyGlo, 24 h; inhibition, % at 12.6 µM;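 active means mean replicate inhibition at least 60% with every replicate also reaching 60%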;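 further: luciferase light reporting Pax8 driven TPO promoter activity; plate controls were median of neutral control wells for no effect and mitoxantrone controls for full effect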
Starred values were filed as active, the others as inactive; nt = no result given; ! = a repeat was not active. An excerpt weighted towards active compounds, which were near 3.2% of everything screened.

SMILES | EWS-Fli block | EBV LMP1 NFkB | LGR2 antag | TROY signal inh | TWEAK-Fn14 inh | PAX8 reporter
COc1ccc(N2CCN(CCNC(=O)c3ccc4nc5ccccc5c(=O)n4c3)CC2)cc1 | 1.5 | 31.7 | 4.8 | 13.3 | 37.4 | -98.1
CC(C)c1cn(CC[C@H]2CC[C@@H](NS(=O)(=O)c3ccccc3)[C@@H](CO)O2)nn1 | 8.4 | nt | 3.5 | nt | nt | -6.8
OCC1CCCN(C(=S)Nc2ccc(Nc3ccccc3)cc2)C1 (configuration not stated) | -73.5 | -14.6 | -146.5 | -26.6 | -41.5 | -75.6
Cc1ccc2nc(NC(=O)C3CCN(S(=O)(=O)c4cccs4)CC3)sc2c1 | nt | 9.3 | 33.9 | 39.6 | 79.5* | nt
C[C@@H]1CN([C@H](C)CO)C(=O)Cc2cc(NC(=O)CCCCCC(=O)Nc3ccccc3N)ccc2O[C@H]1CN(C)CC1CCCCC1 | 28.9 | nt | -0.1 | nt | nt | 16.7
COc1ccc(N/N=C(\C#N)C(=N)N2CCCCC2)cc1 | -69.6 | -20.9 | -41.6 | 7.5 | -6.8 | -80.0
Oc1ccc(F)c2cccnc12 | 7.8 | -8.2 | -4.3 | -2.9 | -0.5 | 94.5*
C[C@H](CO)N1C[C@H](C)[C@H](CN(C)C(=O)NC2CCCCC2)Oc2cc(C#Cc3ccc(F)cc3)ccc2S1(=O)=O | 5.6 | nt | 27.7 | nt | nt | 90.9*
COc1ccc(/C=C2\SC(N3CCCCC3)=NC2=O)cc1 | -48.8 | -12.3 | -80.8 | -20.1 | -19.7 | -35.8
COc1cc(C(c2sc3nc(C)nn3c2O)N2CCc3ccccc3C2)cc(OC)c1OC (configuration not stated) | 8.1 | 85.8* | -3.8 | -1.1 | -1.6 | 13.0
Cc1ccc2nc(-c3ccc(NC(=O)COCC(=O)O)cc3)sc2c1 | -51.6 | -12.6 | -2.3 | -28.2 | -0.4 | -127.8
COC(=O)c1ccc2nc(-c3cccc(N)c3)cn2c1 | 38.2 | 60.8* | 85.4* | 53.5* | 95.0* | -38.0
CC1=CC(C)(C)N(S(=O)(=O)c2ccc(C)cc2)c2ccccc21 | nt | 11.2 | nt | 22.0 | 27.6 | nt
Cc1cc(-c2csc(NC(=O)c3ccc(C#N)cc3)n2)c(C)n1Cc1ccco1 | -3.2 | -6.7 | nt | -3.1 | 18.3 | 121.0*
N#CC(C#N)=NNc1ccc(S(=O)(=O)N2CCCCC2)cc1 | 14.3 | 19.2 | nt | 59.0* | 47.8 | 52.5
Cc1ccsc1/C=C1\CCc2ccccc2C1=O | nt | 16.9 | nt | 34.9 | 81.7* | -83.4
C[n+]1c2cc(N)ccc2cc2ccc(N)cc21 | 61.7* | 71.7*! | 0.3 | -50.2 | -28.4 | 66.2*!
COc1ccc(S(=O)(=O)NCCN2CCNC2=O)cc1OC | -9.9 | nt | -6.8 | 0.9 | 13.6 | 14.3
Cc1ccc(NC(=O)c2ccc(OC(F)(F)F)cc2)cc1S(=O)(=O)N(C)C | nt | 12.1 | -4.1 | 12.6 | 51.7* | 12.8
O=S(=O)(c1ccc(NC(=S)NC23CC4CC(CC(C4)C2)C3)cc1)N1CCCCC1 | 13.1 | 4.6 | 15.6 | 44.5 | 69.5* | -1.3
COc1ccc(C(=O)CSC(=S)N2CCCCC2)cc1 | nt | nt | nt | 12.4 | 60.4* | nt
COc1ccc(S(=O)(=O)N(C)C[C@@H]2Oc3c(NC(=O)C4CC4)cccc3C(=O)N([C@H](C)CO)C[C@H]2C)cc1 | 0.6 | nt | -4.5 | nt | nt | nt
Cc1cc(NC(=O)CSc2cn(CCNC(=O)c3ccccc3)c3ccccc23)no1 | nt | -0.3 | nt | 15.4 | 32.1 | nt
Cc1ccc(S(=O)(=O)Nc2ccc3c(c2)C(=O)N([C@H](C)CO)C[C@H](C)[C@@H](CN(C)S(=O)(=O)c2ccc(Cl)cc2)OCCCC[C@H](C)O3)cc1 | 17.8 | nt | 22.4 | nt | nt | 94.9*
Cc1ccc(NN=C2c3ccccc3-c3ccccc32)cc1 | nt | -34.2 | -44.1 | 51.6* | 39.6 | -89.9
SMILES | EWS-Fli block | EBV LMP1 NFkB | LGR2 antag | TROY signal inh | TWEAK-Fn14 inh | PAX8 reporter
COc1ccc(NC(=O)Nc2cccc3c2O[C@H](CN(C)S(=O)(=O)c2ccc(C)cc2)[C@H](C)CN([C@@H](C)CO)C3=O)cc1 | -5.0 | nt | -1.6 | nt | nt | 2.2
C[C@@H]1CN([C@H](C)CO)C(=O)Cc2cc(NS(=O)(=O)c3ccc(Cl)cc3)ccc2O[C@H]1CN(C)Cc1ccc(Cl)c(Cl)c1 | -3.7 | nt | 12.0 | nt | nt | -1.6
COc1ccc(NC(=O)Nc2ccc3c(c2)C(=O)N([C@@H](C)CO)C[C@@H](C)[C@@H](CN(C)Cc2ccc(-c4ccccc4)cc2)O3)cc1 | 4.2 | nt | -1.4 | nt | nt | nt
O=C(CNC(=S)N(Cc1ccccc1F)C1CCCCC1)NCC1CCCO1 (configuration not stated) | -5.1 | 1.8 | 4.2 | 16.3 | -7.2 | 65.4*
CN(C)c1ccc(CC(=O)N2CCCC(c3cc(C(=O)Nc4ccc5c(c4)OCO5)no3)C2)cc1 (configuration not stated) | 2.7 | nt | 1.8 | -9.7 | 7.8 | -16.3
COCCCNCC(O)COc1cccc2[nH]c(C)cc12 (configuration not stated) | -3.3 | -4.1 | -31.4 | 6.6 | -19.4 | 2.1
O=C(Nc1cccc(F)c1)N1CC(=O)N2[C@H](CO)[C@H](c3ccc(-c4ccccc4)cc3)[C@H]2C1 | 16.1 | nt | -5.0 | nt | nt | 11.6
O=C([C@H]1[C@H](CO)[C@H]2Cn3c(ccc(C4=CCCC4)c3=O)[C@@H]1N2Cc1nccs1)N1CCCCC1 | -3.0 | nt | 3.2 | nt | nt | nt
C=CCCC(=O)Nc1nc(C)c(-c2csc(Nc3cc(OC)ccc3OC)n2)s1 | 58.2* | -1.1 | 15.7 | -3.3 | -1.5 | 56.5
CC(=O)c1ccc(NC(=O)Nc2ccc(Cl)cc2)cc1 | -92.9 | -29.0 | -63.1 | -17.1 | -13.4 | nt
CCOC(=O)C(=Cc1ccc(-n2cncn2)cc1)C(=O)OCC | 17.1 | 10.6 | 65.0* | 62.7* | 100.7* | 12.8
CCC(C)[C@H](NC(=O)NCc1cccnc1)C(=O)OC (some centres not stated) | 19.8 | 51.7* | -2.0 | 7.8 | 2.0 | 0.1
C[C@@H]1CCCCO[C@@H](CN(C)Cc2ccc(Cl)c(Cl)c2)[C@H](C)CN([C@H](C)CO)C(=O)c2cc(NS(C)(=O)=O)ccc2O1 | -12.7 | nt | 23.0 | nt | nt | 10.7
CCOC(=O)/C(=C\c1ccc(N2CCC(c3ccccc3)=N2)cc1)C(C)=O | -3.0 | 87.6* | 22.1 | 41.5 | 28.9 | -134.3
CCOC(=O)c1sc(NC(=O)c2cccc(S(=O)(=O)N3CCc4ccccc43)c2)c(C#N)c1C | 20.4 | 36.9 | 38.4 | 52.9* | 47.6 | 18.0
COc1ccccc1CNC(=O)C[C@H]1CC[C@@H]2[C@H](COC[C@@H](O)CN2Cc2ccc3c(c2)OCO3)O1 | -5.4 | nt | -0.1 | nt | nt | 11.9
CC(CCc1ccco1)NC(=O)c1cccc2c1C(=O)N(C1CCCCC1)C2 (configuration not stated) | 11.3 | -2.2 | 0.6 | 17.4 | 9.4 | -15.1
